Screening results from PubChem.
FH mod = Identification of activators of human fumarate hydratase by quantitative high-throughput screening; Fumarate hydratase, mitochondrial (Homo sapiens), P07954; FH coupled MDH/diaphorase resazurin fluorescence, 15 min; Potency, µM (top dose mostly 79.9 µM), most hits filed as inhibitors; 54,000 tested, 0.22% active; note: the screen sought activators but most active calls are inhibition curves; nearly all actives have a fitted effect of over 45% in size
NTMT1 inh = blocks human N-terminal methyltransferase 1 activity. Potency, µM (top dose mostly 114 µM), actives largely listed as inhibitors. AID 1645870. Q9BV86. 59,000 tested, 2.5% active. NTMT1 MTase-Glo SAH luminescence, purified enzyme; note: nearly all actives have a fitted effect of over 65% in size
GALC G270D act = enhancers of human galactocerebrosidase G270D mutant activity in cells; 145M-Twi-hGALC-G270D cells, HMU-beta-Gal fluorescence, 48 h; Potency, µM (top dose mostly 57.5 µM), most hits filed as activators; 45,000 tested, 0.1% active; AID 1159614; note: nearly all actives have a fitted effect of over 65% in size
Target sequence (P54803 whole entry G286D): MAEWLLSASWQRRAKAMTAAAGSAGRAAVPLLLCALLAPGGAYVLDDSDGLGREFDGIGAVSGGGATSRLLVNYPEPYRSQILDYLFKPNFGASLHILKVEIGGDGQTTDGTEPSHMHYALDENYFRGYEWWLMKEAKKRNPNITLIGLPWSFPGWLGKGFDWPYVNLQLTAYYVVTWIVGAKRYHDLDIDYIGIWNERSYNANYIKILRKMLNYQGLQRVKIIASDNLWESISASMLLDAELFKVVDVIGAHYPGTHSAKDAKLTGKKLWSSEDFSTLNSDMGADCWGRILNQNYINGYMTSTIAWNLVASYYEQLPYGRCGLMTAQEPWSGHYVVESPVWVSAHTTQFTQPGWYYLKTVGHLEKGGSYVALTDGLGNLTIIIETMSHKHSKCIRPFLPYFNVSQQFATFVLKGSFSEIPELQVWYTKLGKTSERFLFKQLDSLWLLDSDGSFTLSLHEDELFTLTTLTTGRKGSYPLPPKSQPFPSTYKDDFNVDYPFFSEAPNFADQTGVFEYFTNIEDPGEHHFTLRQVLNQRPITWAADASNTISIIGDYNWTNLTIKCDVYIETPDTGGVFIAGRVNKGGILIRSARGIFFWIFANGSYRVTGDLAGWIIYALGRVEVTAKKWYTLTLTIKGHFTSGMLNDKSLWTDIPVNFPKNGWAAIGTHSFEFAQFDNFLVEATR
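qHTS, 1536-well; 145M-Twi-hGALC-G270D cells (WT line also made) in DMEM/F12 + 10% FBS; compound incubation on live cells; HMU-β-gal 0.1 mM final, pH 5.2, NaTC; carbonate stop; fluorescence increase = enhanced residual activity.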
Large screens that a line does not name were inactive; ! = repeats disagree. The entries come from a sample that favours hits as a whole. Calls come from the whole dose curve; as a rule, active = well fitted curve in the direction sought with a large enough effect; inconclusive = small, poorly fitted or top-dose-only effect, or another doubt; inactive = no such curve, though single readings can be large; an effect the other way counts as inactive or inconclusive.

CCOc1ccc(CNC(=O)Cn2nc(N3CCN(c4ccccc4)CC3)ccc2=O)cc1	none
CCn1cc2nc(SCc3cccc(C(F)(F)F)c3)n(CCc3ccccc3)c(=O)c2n1	FH mod 31.6µM
Cc1cnc(-c2ccccc2C(F)(F)F)nc1NCc1ccc(-c2cccnc2)cc1	none (no result: FH mod, GALC G270D act)
O=C(Nc1cccc2c(=O)cc(-c3nn[nH]n3)oc12)c1ccc(OCCCCc2ccccc2)cc1	FH mod inconclusive, NTMT1 inh 18µM
Cc1c(C(=O)OC[C@H]2CCCO2)[nH]c2c1C(=O)CC(c1ccco1)C2 (stereo partly specified)	NTMT1 inh 50.1µM (no result: FH mod, GALC G270D act)
Nc1nc(Cl)nc2c1ncn2[C@@H]1O[C@H](CO)C(O)[C@H]1O (stereo partly specified)	none (no result: NTMT1 inh, GALC G270D act)
OC[C@H]1O[C@@H](S[C@@H]2O[C@H](CO)[C@H](O)[C@H](n3cc(-c4cccc(F)c4)nn3)[C@H]2O)[C@H](O)[C@@H](n2cc(-c3cccc(F)c3)nn2)[C@H]1O	none (no result: FH mod, GALC G270D act)
CCOC(=O)C1CCN(C(=O)CNC(=O)Nc2ccccc2Cl)CC1	none (no result: FH mod, GALC G270D act)
COc1cccc(CNc2ccc(S(=O)(=O)Nc3cccnc3)cc2)c1O	none (no result: FH mod, GALC G270D act)
CCCCCCCCc1ccc(CCC(N)(CO)CO)cc1	NTMT1 inh 45µM! (no result: GALC G270D act)
C=C(C)C(=O)OC1CC2(C)OC(=CC2=O)C(=C)CC2OC(=O)C(COC)C12 (stereo unspecified)	none (no result: GALC G270D act)
CCOc1ccc(/C=C/c2nc3ccccc3n2S(=O)(=O)c2cccc(Cl)c2)cc1	NTMT1 inh 5.01µM
CC(=O)NC(CCC(=O)O)C(=O)NCCc1ccc(O)cc1 (stereo unspecified)	none (no result: GALC G270D act)
O=C(Nc1ccc(C(F)(F)F)cn1)N1CCN(c2ncccc2C(F)(F)F)CC1	none (no result: GALC G270D act)
CN1CCc2c(sc3c2C(=O)NC(c2ccc(C(C)(C)C)cc2)N3)C1 (stereo unspecified)	NTMT1 inh 79.4µM
O=c1oc2cc(O)ccc2cc1-c1nnc(Nc2ccccc2F)s1	NTMT1 inh 50.1µM
FC(F)(F)c1ccccc1-c1cc(C(F)(F)F)c2nc(C3=NOC4(CCCCC4)C3)[nH]c2c1	none (no result: GALC G270D act)
Cc1ccc(NC(=O)N2CCN(c3ccc(Cl)c(Cl)c3)CC2)cc1	none
O=C(NOCC(O)CO)c1ccc(F)c(F)c1Nc1ccc(I)cc1F (stereo unspecified)	none (no result: GALC G270D act)
CSc1ccc(/C=C/c2nc3ccccc3n2S(=O)(=O)c2ccc(F)c(C)c2)cc1	NTMT1 inh 15.8µM
Cc1ccc(NC(=O)CN2C(=O)N/C(=C\c3cccn3-c3ccc(C(=O)NS(C)(=O)=O)cc3)C2=O)cc1	NTMT1 inh 79µM (no result: FH mod, GALC G270D act)
CC(=O)N1c2ccccc2C(=O)C1N1CCN(c2cccc(C(F)(F)F)c2)CC1 (stereo unspecified)	none
O=C(CCCCCCNC(=O)c1cnc(N(c2ccccc2)c2ccccc2Cl)nc1)NO	none (no result: FH mod, GALC G270D act)
COc1ccc(S(=O)(=O)N(CCc2ccccc2)CC(=O)Nc2cc(Cl)ccc2C)cc1	NTMT1 inh 4µM
CCCCCCC[N+](CC)(CC)CCCCc1ccc(Cl)cc1	NTMT1 inh inconclusive
O=C(O)Cc1cccc(OCCCN(Cc2cccc(C(F)(F)F)c2Cl)CC(c2ccccc2)c2ccccc2)c1	NTMT1 inh 39.8µM (no result: GALC G270D act)
CCOc1ccc(Nc2c(S(=O)(=O)c3ccc(Cl)cc3)cnc3ccc(OCC)cc23)cc1	FH mod inconclusive
Cc1ccccc1C(=O)Nc1nc2nc(-c3ccccc3)cc(=O)n2[nH]1	none
COc1ccc(CNC(=O)Nc2ncc([N+](=O)[O-])s2)cc1	FH mod inconclusive (no result: GALC G270D act)
CCn1cc2nc(SCc3cccc(C)c3)n(CCc3ccccc3)c(=O)c2n1	FH mod 39.8µM
CC(C)Nc1cc(-c2c[nH]c(C(=O)N[C@H](CO)c3cccc(Cl)c3)c2)c(Cl)cn1	NTMT1 inh inconclusive (no result: GALC G270D act)
CCC(C)C1NC(=O)C2CCCN2C(=O)C(C(C)C)NC(=O)c2ccccc2NC(=O)C(Cc2ccc(O)cc2)NC(=O)C(C)NC(=O)C(C(C)O)NC1=O (stereo unspecified)	none (no result: GALC G270D act)
CCOC(=O)C1CCN(C(=O)C2(NC(=O)Nc3ccccc3Cl)CCC2)CC1	none (no result: FH mod, GALC G270D act)
O=C(O)C(Cc1cc(I)c(O)c(I)c1)c1ccccc1 (stereo unspecified)	NTMT1 inh inconclusive
O=C(Nc1ccc(Br)cc1F)N1CCC(CN2CCCC2)CC1	none
O=C(CN1C(=O)N/C(=C\c2cccn2-c2cccc(C(=O)O)c2)C1=O)Nc1cccc(F)c1	none (no result: FH mod, GALC G270D act)
C[C@]12CC[C@H](O)CC1=CC[C@@H]1[C@@H]2CC[C@]2(C)C(c3cccnc3)=CC[C@@H]12	none (no result: FH mod, GALC G270D act)
CC(=O)O[C@H]1[C@@]2(O)C[C@H](C)[C@H](OC(=O)c3ccccc3)[C@@H]2[C@@H](OC(=O)CO)[C@]2(OC(C)=O)C[C@H]3C(=O)C(C)(C)C[C@@H]3[C@@]1(C)[C@H]2OC(C)=O	none (no result: GALC G270D act)
O=C(c1ccc(F)c(F)c1Nc1ccc(I)cc1F)N1CC(O)([C@@H]2CCCCN2)C1	NTMT1 inh 31.6µM! (no result: GALC G270D act)
CN[C@H]1CCN(C(=O)c2ccc(Nc3ncc(F)c(-c4cnc(C)n4C(C)C)n3)cc2)C1	none (no result: GALC G270D act)
CC(C)c1ccc2c(c1)C(=O)CC1[C@@](C)(C(=O)O)CCC[C@]21C (stereo partly specified)	none (no result: GALC G270D act)
Cc1c(C(=O)OCc2ccco2)[nH]c2c1C(=O)CC(c1ccco1)C2 (stereo unspecified)	none (no result: FH mod, GALC G270D act)
O=C(CSc1nc(=O)n(CCN2CCOCC2)c2c1CCC2)Nc1cccc(Cl)c1	none
Cc1ccc(-c2nc3nc(C)cc(N4CCN(c5cc(Cl)ccc5C)CC4)n3n2)cc1	none
CC(=O)c1cccc(NC(=O)c2nc3ccccc3n(C)c2=O)c1	NTMT1 inh 25.1µM
Cc1ccc(-n2nc(C(=O)N3CCN(c4cccc(C(F)(F)F)c4)CC3)c(=O)n(C)c2=O)cc1	NTMT1 inh inconclusive
CCOC(=O)c1cccc(NS(=O)(=O)c2ccc(NC(=O)Cc3ccc(Cl)c(Cl)c3)cc2)c1	none (no result: FH mod, GALC G270D act)
CN1CCN(C2=Nc3ccccc3Oc3ccc(Cl)cc32)CC1	none
CN(C)CCCN1c2ccccc2CCc2ccc(Cl)cc21	NTMT1 inh inconclusive
Cc1ccc(OCCn2c(CCNC(=O)c3ccc(Br)o3)nc3ccccc32)cc1	none (no result: FH mod, GALC G270D act)
O=C(O)c1cccc(-n2cccc2/C=C2/C(=O)N(Cc3ccc(F)cc3)C(=O)N2Cc2ccc(F)cc2)c1	NTMT1 inh 79µM (no result: FH mod, GALC G270D act)
COc1ccc2c(c1)[C@]1(C[C@H]1c1ccc3c(/C=C/c4ccc(CN5C[C@@H](C)O[C@@H](C)C5)cc4)n[nH]c3c1)C(=O)N2	none (no result: FH mod, GALC G270D act)
Nc1cccc([S+](=O)([O-])N2CCCN([S+](=O)([O-])c3cccc(N)c3)CC2)c1	none (no result: FH mod, GALC G270D act)
Cc1ccc(Nc2ccc(N3CCN(C(=O)c4ccc([N+](=O)[O-])cc4)CC3)nn2)cc1	none
Oc1ccc(C2CNCc3sccc32)cc1O (stereo unspecified)	FH mod 8.91µM (no result: NTMT1 inh, GALC G270D act)
O=C(Nc1nc2nc(-c3ccccc3)cc(=O)n2[nH]1)c1ccc(Cl)cc1	NTMT1 inh 50.1µM
Cc1ccc(OCC(=O)NCC(c2ccc(Cl)cc2)N2CCCCC2)cc1 (stereo unspecified)	NTMT1 inh 79.4µM
N[C@@H](Cc1cc(I)c(O)c(I)c1)C(=O)O	NTMT1 inh 14.1µM
COc1ncc(-c2ccc3c(Nc4cc(Oc5cc(F)cc(F)c5)cc(C(=O)O)c4)c(S(=O)(=O)NC4CC4)cnc3c2)c(OC)n1	NTMT1 inh 11.2µM! (no result: GALC G270D act)
